# According to PubChem BioAssay (EPA / NIEHS):
# Calls of active or inactive are those of the source. How the source made its calls: active means hit-call score of the fitted dose curve at least 0.9, where 1 is the maximum; inactive means score below 0.9.
# Read-out: E-selectin (Homo sapiens) (UniProt P16581)
# Experiment: BSK_SAg_Eselectin: BioMAP Diversity Plus: SAg Assay for Eselectin Biomarker Activity (AID 2283091)
# Details: primary human HUVEC with PBMC; actives raise or lower the signal
# Method in brief: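 E-selectin ELISA readout at 24 h post-dosing in human umbilical vein endothelial cell/PBMC co-culture; gain or loss of signal fitted relative to DMSO baseline.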
# Chain of E-selectin (Homo sapiens) (P16581 whole entry, looked up): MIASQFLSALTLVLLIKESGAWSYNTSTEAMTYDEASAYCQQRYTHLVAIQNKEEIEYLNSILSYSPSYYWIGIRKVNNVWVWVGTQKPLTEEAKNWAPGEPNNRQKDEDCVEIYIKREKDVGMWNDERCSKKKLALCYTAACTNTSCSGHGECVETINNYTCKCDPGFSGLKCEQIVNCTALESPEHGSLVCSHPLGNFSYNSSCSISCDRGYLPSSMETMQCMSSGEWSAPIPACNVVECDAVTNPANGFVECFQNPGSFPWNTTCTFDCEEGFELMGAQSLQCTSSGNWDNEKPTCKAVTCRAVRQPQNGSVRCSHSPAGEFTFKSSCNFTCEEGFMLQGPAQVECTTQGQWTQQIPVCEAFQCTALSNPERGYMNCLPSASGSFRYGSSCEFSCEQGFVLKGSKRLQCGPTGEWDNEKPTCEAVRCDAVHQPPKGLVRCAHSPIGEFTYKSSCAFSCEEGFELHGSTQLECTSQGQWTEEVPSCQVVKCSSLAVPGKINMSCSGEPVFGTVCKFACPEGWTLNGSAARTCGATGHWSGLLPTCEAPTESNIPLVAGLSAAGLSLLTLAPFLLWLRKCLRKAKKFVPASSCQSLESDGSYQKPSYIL
Structure (SMILES),outcome,AC50
COP(=O)(NC(C)=O)SC (configuration not stated),inactive,
CCOP(=O)(SC(C)CC)N1CCSC1=O (configuration not stated),inactive,
Cc1ccn2nc(S(=O)(=O)Nc3c(F)cccc3F)nc2n1,inactive,
CN1COCN(Cc2cnc(Cl)s2)C1=N[N+](=O)[O-],inactive,
CC1=NNC(=O)N(/N=C/c2cccnc2)C1,inactive,
CNC(=O)Oc1cccc2c1OC(C)(C)O2,,15 µM (active)
S=C1NCCN1,inactive,
CCCSP(=O)(OCC)SCCC,inactive,
CCCCOC(=O)[C@@H](C)Oc1ccc(Oc2ccc(C#N)cc2F)cc1,inactive,
CCOC(=O)COc1cc(-c2nn(C)c(OC(F)F)c2Cl)c(F)cc1Cl,inactive,
CON=C(C(=O)OC)c1ccccc1CON=C(C)c1cccc(C(F)(F)F)c1,,2.08 µM (active)
FC(F)C(F)(F)OCC(Cn1cncn1)c1ccc(Cl)cc1Cl (configuration not stated),,25.7 µM (active)
CCc1cccc(C)c1N(C(=O)CCl)C(C)COC (configuration not stated),inactive,
CCC(=O)Nc1ccc(Cl)c(Cl)c1,inactive,
CSc1nc(NC(C)C)nc(NC(C)C)n1,inactive,
CCOP(=O)(NC(C)C)Oc1ccc(SC)c(C)c1 (configuration not stated),inactive,
CCOP(=S)(OCC)Oc1ccc([N+](=O)[O-])cc1,,32.8 µM (active)
CCOP(=O)(OCC)Oc1cc(C)nc(C(C)C)n1,inactive,

Structure (SMILES),outcome,AC50
CC[C@H](C)[C@H]1O[C@]2(C=C[C@@H]1C)C[C@@H]1C[C@@H](C/C=C(\C)[C@@H](O[C@H]3C[C@H](OC)[C@@H](O[C@H]4C[C@H](OC)[C@@H](NC)[C@H](C)O4)[C@H](C)O3)[C@@H](C)/C=C/C=C3\CO[C@@H]4[C@H](O)C(C)=C[C@@H](C(=O)O1)[C@]34O)O2,,4.95 µM (active)
COc1ccc(C(=CC(=O)N2CCOCC2)c2ccc(Cl)cc2)cc1OC,,5.93 µM (active)
C[N+]1(C)CCCCC1,inactive,
CCOP(=S)(OCC)Oc1cc(C)nc(C(C)C)n1,inactive,
CCCCN(CC)c1c([N+](=O)[O-])cc(C(F)(F)F)cc1[N+](=O)[O-],,27.6 µM (active)
CC(Oc1cccc(Cl)c1)C(=O)O (configuration not stated),inactive,
CCCCSP(=O)(SCCCC)SCCCC,inactive,
CCCCOC(=O)c1ccccc1C(=O)O,inactive,
O=C(O)c1cc(Oc2ccc(C(F)(F)F)cc2Cl)ccc1[N+](=O)[O-],inactive,
COP(=O)(OC)SCn1c(=O)oc2cc(Cl)cnc21,,20 µM (active)
CNC(=O)ON=C(SC)C(=O)N(C)C,inactive,
CCOP(=S)(OCC)OC(Cl)C(Cl)(Cl)Cl (configuration not stated),,31.2 µM (active)
CCCOc1nn(C(=O)NS(=O)(=O)c2ccccc2C(=O)OC)c(=O)n1C,inactive,
CSc1nnc(C(C)(C)C)c(=O)n1N,inactive,
CCOC(=O)CC(SP(=O)(OC)OC)C(=O)OCC (configuration not stated),inactive,
CC(C)=CC1C(C(=O)OCN2C(=O)C3=C(CCCC3)C2=O)C1(C)C (configuration not stated),,14.4 µM (active)
C#CC(C)(C)NC(=O)c1cc(Cl)cc(Cl)c1,inactive,
COP(=O)(OC)C(O)C(Cl)(Cl)Cl (configuration not stated),,32.5 µM (active)

# Read-out: Monokine induced gamma interferon (MIG), CXCL9 (gene 4283)
# Experiment: BSK_SAg_MIG: BioMAP Diversity Plus: SAg Assay for Monokine induced gamma interferon (MIG) Biomarker Activity (AID 2283092)
# Details: primary human HUVEC with PBMC; actives raise or lower the signal
# Method in brief: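 HUVEC plus human PBMC co-culture, chemicals dosed and MIG (CXCL9) quantified by ELISA at 24 h. Bidirectional curve fitting against DMSO as negative control and baseline, so both gain and loss of signal count as activity.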
Structure (SMILES),outcome,AC50
COP(=O)(NC(C)=O)SC (configuration not stated),inactive,
CCOP(=O)(SC(C)CC)N1CCSC1=O (configuration not stated),inactive,
Cc1ccn2nc(S(=O)(=O)Nc3c(F)cccc3F)nc2n1,inactive,
CN1COCN(Cc2cnc(Cl)s2)C1=N[N+](=O)[O-],inactive,
CC1=NNC(=O)N(/N=C/c2cccnc2)C1,inactive,
CNC(=O)Oc1cccc2c1OC(C)(C)O2,inactive,
S=C1NCCN1,inactive,
CCCSP(=O)(OCC)SCCC,inactive,
CCCCOC(=O)[C@@H](C)Oc1ccc(Oc2ccc(C#N)cc2F)cc1,inactive,
CCOC(=O)COc1cc(-c2nn(C)c(OC(F)F)c2Cl)c(F)cc1Cl,inactive,
CON=C(C(=O)OC)c1ccccc1CON=C(C)c1cccc(C(F)(F)F)c1,,8.87 µM (active)
FC(F)C(F)(F)OCC(Cn1cncn1)c1ccc(Cl)cc1Cl (configuration not stated),inactive,
CCc1cccc(C)c1N(C(=O)CCl)C(C)COC (configuration not stated),inactive,
CCC(=O)Nc1ccc(Cl)c(Cl)c1,inactive,
CSc1nc(NC(C)C)nc(NC(C)C)n1,inactive,
CCOP(=O)(NC(C)C)Oc1ccc(SC)c(C)c1 (configuration not stated),inactive,
CCOP(=S)(OCC)Oc1ccc([N+](=O)[O-])cc1,inactive,
CCOP(=O)(OCC)Oc1cc(C)nc(C(C)C)n1,inactive,

Structure (SMILES),outcome,AC50
CC[C@H](C)[C@H]1O[C@]2(C=C[C@@H]1C)C[C@@H]1C[C@@H](C/C=C(\C)[C@@H](O[C@H]3C[C@H](OC)[C@@H](O[C@H]4C[C@H](OC)[C@@H](NC)[C@H](C)O4)[C@H](C)O3)[C@@H](C)/C=C/C=C3\CO[C@@H]4[C@H](O)C(C)=C[C@@H](C(=O)O1)[C@]34O)O2,,8.62 µM (active)
COc1ccc(C(=CC(=O)N2CCOCC2)c2ccc(Cl)cc2)cc1OC,,25 µM (active)
C[N+]1(C)CCCCC1,inactive,
CCOP(=S)(OCC)Oc1cc(C)nc(C(C)C)n1,inactive,
CCCCN(CC)c1c([N+](=O)[O-])cc(C(F)(F)F)cc1[N+](=O)[O-],inactive,
CC(Oc1cccc(Cl)c1)C(=O)O (configuration not stated),inactive,
CCCCSP(=O)(SCCCC)SCCCC,inactive,
CCCCOC(=O)c1ccccc1C(=O)O,inactive,
O=C(O)c1cc(Oc2ccc(C(F)(F)F)cc2Cl)ccc1[N+](=O)[O-],inactive,
COP(=O)(OC)SCn1c(=O)oc2cc(Cl)cnc21,inactive,
CNC(=O)ON=C(SC)C(=O)N(C)C,inactive,
CCOP(=S)(OCC)OC(Cl)C(Cl)(Cl)Cl (configuration not stated),inactive,
CCCOc1nn(C(=O)NS(=O)(=O)c2ccccc2C(=O)OC)c(=O)n1C,inactive,
CSc1nnc(C(C)(C)C)c(=O)n1N,inactive,
CCOC(=O)CC(SP(=O)(OC)OC)C(=O)OCC (configuration not stated),inactive,
CC(C)=CC1C(C(=O)OCN2C(=O)C3=C(CCCC3)C2=O)C1(C)C (configuration not stated),,34.2 µM (active)
C#CC(C)(C)NC(=O)c1cc(Cl)cc(Cl)c1,inactive,
COP(=O)(OC)C(O)C(Cl)(Cl)Cl (configuration not stated),inactive,
